Jurkat autofluor: compound autofluorescence on Jurkat cells, primary screen, artefact control for VLA-4 allosteric ligand project, cell-based, flow cytometry; stronger effect = higher value; 1 = vehicle-only cell background; fluorescence ratio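 (tested at 10 µM compound in the well)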; actives 0.61% (n = 24,000); AID 576, 2007;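 active = fluorescence ratio above 2.44, which is 1 plus 3 SD of all ratios; inconclusive = signal too bright to measure linearly, ratio around 10 or more; inactive = fluorescence ratio below 2.44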;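 note: green fluorescence of cells measured with 488 nm excitation and 530 nm emission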
VLA-4 antagonist: inhibitors of LDV-FITC binding to Mn2+-activated VLA-4, primary screen, Jurkat cells; Integrin alpha-4 (Homo sapiens), P13612; LDV-FITC binding with Mn2+, flow cytometry; 100% = Mn2+-driven binding gain fully reversed; inhibition, % at 10 µM (by protocol); actives 0.2% (n = 24,000);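 active = inhibition above 50%; inconclusive = compound itself fluorescent, judged against control cell fluorescence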
VLA-4 agonist: enhancers of LDV-FITC binding to VLA-4 integrin, primary screen, Jurkat cells, flow cytometry; Integrin alpha-4 (Homo sapiens), P13612; activation, % at 10 µM (by protocol); 24,000 tested, under 10 active; AID 528, 2006;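 active = fluorescent ligand binding to cells raised by more than 40% of the manganese-induced maximum; inconclusive = compound's own fluorescence above 85% of the ligand control signal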
FPR ligand: human FPR ligands by binding competition, primary screen, cell-based, FPRL1 counter-screen, flow cytometry | FPR-expressing cells, fluorescent ligand binding | inhibition, % (no concentration beside the values) | actives 0.74% (n = 24,000) | AID 440, 2006
Target sequence (P21462 whole entry, looked up): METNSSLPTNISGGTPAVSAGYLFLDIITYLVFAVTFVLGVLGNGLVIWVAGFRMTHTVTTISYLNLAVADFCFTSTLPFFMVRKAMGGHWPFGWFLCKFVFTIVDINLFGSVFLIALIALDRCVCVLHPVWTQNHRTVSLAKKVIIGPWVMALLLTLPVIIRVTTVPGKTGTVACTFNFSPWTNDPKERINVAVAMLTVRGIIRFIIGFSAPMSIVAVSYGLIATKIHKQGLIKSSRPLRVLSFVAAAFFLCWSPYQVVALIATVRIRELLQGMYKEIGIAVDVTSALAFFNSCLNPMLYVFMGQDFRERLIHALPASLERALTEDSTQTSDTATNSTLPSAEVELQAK
FPRL1 ligand: human FPRL1 ligands by binding competition, primary screen, cell-based, FPR counter-screen, flow cytometry | FPRL1-expressing cells, fluorescent ligand binding inhibition | actives 0.3% (n = 24,000) | N-formyl peptide receptor 2 (Homo sapiens), P25090 | inhibition, % (concentration not given with the values)
Target sequence (P25090 whole entry, looked up): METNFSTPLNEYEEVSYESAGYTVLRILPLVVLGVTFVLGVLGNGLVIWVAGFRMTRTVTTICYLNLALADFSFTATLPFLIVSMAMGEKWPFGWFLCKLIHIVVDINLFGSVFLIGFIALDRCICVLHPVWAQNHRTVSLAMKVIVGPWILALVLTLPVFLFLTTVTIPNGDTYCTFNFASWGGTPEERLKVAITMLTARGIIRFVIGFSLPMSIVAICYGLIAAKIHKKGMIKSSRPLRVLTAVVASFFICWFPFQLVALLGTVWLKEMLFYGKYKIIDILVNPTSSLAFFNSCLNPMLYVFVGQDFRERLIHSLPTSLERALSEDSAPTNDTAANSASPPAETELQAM
Large screens that a line does not name were inactive. An excerpt weighted towards active compounds, which were near 1.8% of everything screened. Cut-off read from the data, not from the text of the source, unless noted: active = inhibition above about 30%; inconclusive = no clear call, values can overlap the other calls; inactive = below that.

Cc1ccc(NC(=O)C2CCCN(S(=O)(=O)c3cccs3)C2)cc1 (stereo not given)	VLA-4 antagonist 67.5
COC(=O)c1[nH]c(C)c(/C(O)=C2\C(=O)C(=O)N(CCN3CCOCC3)C2c2cccs2)c1C (stereo not given)	FPR ligand 54
O=C(NCc1cccnc1)C1c2ccccc2C(=O)N1C1CCCCCC1 (stereo not given)	VLA-4 antagonist inconclusive, VLA-4 agonist inconclusive, FPR ligand 62.5
Cc1[nH]n2c(=O)c3c(nc2c1-c1ccccc1)CCC3	FPR ligand 40.2 (no result: Jurkat autofluor, VLA-4 antagonist, VLA-4 agonist)
N#C[C@@H]1[C@@H]2C(=O)N(c3ccc4c(c3)OCCO4)C(=O)[C@@H]2C2c3ccccc3C=CN21 (stereo not given in full)	Jurkat autofluor 5.2, VLA-4 antagonist inconclusive, VLA-4 agonist inconclusive
CCN=C1SC(CC(=O)Nc2sc(C)c(C)c2C(=O)OC)C(=O)N1CC (stereo not given)	none
Cc1[nH]n2c(=O)c(C#N)c(-c3ccccc3)nc2c1-c1ccccc1	FPR ligand 89.8 (no result: Jurkat autofluor, VLA-4 antagonist, VLA-4 agonist)
Cc1[nH]n2c(=O)cc(C(C)(C)C)nc2c1-c1ccccc1	none (no result: Jurkat autofluor, VLA-4 antagonist, VLA-4 agonist)
C=CCn1c(SCC(=O)c2ccc(OC)cc2)nnc1C(C)NC(=O)c1cccs1 (stereo not given)	none
CNc1nn(-c2cccc(Cl)c2)nc1N	Jurkat autofluor 8.09, VLA-4 antagonist inconclusive, VLA-4 agonist inconclusive, FPRL1 ligand 90.3
Cn1c(/C=N/n2cnnc2)nc2ccccc21	none
CCN(CCNC(=O)C1CCN(c2nnc(-n3cccc3)s2)CC1)c1ccccc1	none
COc1ccccc1C1/C(=C(\O)c2ccc3c(c2)OCCO3)C(=O)C(=O)N1CCCN(C)C (stereo not given)	none (no result: Jurkat autofluor, VLA-4 antagonist, VLA-4 agonist)
c1cc(-c2nc3cc(Oc4ccc5oc(-c6ccncc6)nc5c4)ccc3o2)ccn1	none
COC(=O)Cc1cc(=O)n2[nH]c(C)c(-c3ccccc3)c2n1	none (no result: Jurkat autofluor, VLA-4 antagonist, VLA-4 agonist)
CCCCn1c(NC(=O)CC)c(C#N)c2nc3ccccc3nc21	Jurkat autofluor 3.1, VLA-4 antagonist inconclusive, VLA-4 agonist inconclusive, FPR ligand 48
CCOC(=O)c1c(C)c(C(=O)N(C)C2CCCCC2)c(C)n1C	none
CCOC(=O)c1ccc(NC(=O)Nc2ccc3c4c(cccc24)C(=O)N3CC)cc1	Jurkat autofluor 3.1, VLA-4 antagonist inconclusive, VLA-4 agonist inconclusive, FPRL1 ligand 48
CCN(C(=O)Cc1c(C(=O)O)[nH]c2ccccc12)c1cc(OC)ccc1OC	FPR ligand 32.2
Cc1ccc(/C(O)=C2\C(=O)C(=O)N(CC(C)O)C2c2ccc(N(C)C)cc2)cc1 (stereo not given)	FPR ligand 36.3 (no result: Jurkat autofluor, VLA-4 antagonist, VLA-4 agonist)
O=C(NCC1CCCO1)c1csc2c1CCCC2 (stereo not given)	none
Cc1n[nH]c(C)c1S(=O)(=O)N(CC(=O)N1CCc2ccccc21)c1ccc(C(C)C)cc1	none
CC(=O)OCCNc1cc(N2CCN(C)CC2)c2noc3c2c1C(=O)c1ccccc1-3	FPRL1 ligand 53
CCN1C(=O)c2cccc3c(NC(=O)c4ccc(S(=O)(=O)N(C)C)cc4)ccc1c23	none
O=C(Nc1ccon1)c1cnc2sccn2c1=O	Jurkat autofluor 2.5, VLA-4 antagonist inconclusive, VLA-4 agonist inconclusive
COc1ccccc1S(=O)(=O)n1cc(Cc2ccccc2)c(N)n1	none
CCSc1nnc(NC(=O)CSc2nnc(Cc3cccn3C)n2CCc2ccccc2)s1	FPR ligand 34
Cc1ccc(CCNC(=O)C2CCN(C(=O)N(C)C)CC2)cc1	none
Cc1[nH]n2c(=O)cc(C(C)C)nc2c1-c1ccccc1	none (no result: Jurkat autofluor, VLA-4 antagonist, VLA-4 agonist)
CCc1cccc(NC(=O)CS(=O)Cc2nc(-c3ccc(C)cc3)oc2C)c1 (stereo not given)	none
CCOC(=O)C1=C(C)Nc2nnnn2C1c1cccc(OC)c1OC (stereo not given)	none
Cc1cc(C)c(S(=O)(=O)Nc2ccc(OCC(=O)O)cc2)c(C)c1	none
c1ccc2c(c1)nc(NCC1CCCO1)c1nnnn12 (stereo not given)	Jurkat autofluor 5.01, VLA-4 antagonist inconclusive, VLA-4 agonist inconclusive
COc1ccc(CC(=O)OCC(=O)NC(=O)NC2CCCCC2)cc1	none
COc1ccc(OC)c(C2C(C(=O)c3cc4ccccc4o3)=C(O)C(=O)N2c2cc(C)on2)c1 (stereo not given)	FPR ligand 33 (no result: Jurkat autofluor, VLA-4 antagonist, VLA-4 agonist)
COc1ccccc1C1/C(=C(/O)c2ccc(C)cc2)C(=O)C(=O)N1CC(C)O (stereo not given)	none (no result: Jurkat autofluor, VLA-4 antagonist, VLA-4 agonist)
Cc1nnc(SCc2nc3ccccc3s2)n1-c1ccccc1	Jurkat autofluor 2.8, VLA-4 antagonist inconclusive, VLA-4 agonist inconclusive
Cc1ccc(C2/C(=C(/O)c3ccc(Br)cc3)C(=O)C(=O)N2Cc2ccco2)o1 (stereo not given)	FPR ligand 30.8 (no result: Jurkat autofluor, VLA-4 antagonist, VLA-4 agonist)
COC(=O)c1[nH]c(C)c(/C(O)=C2\C(=O)C(=O)N(CCN3CCOCC3)C2c2ccccc2OC)c1C (stereo not given)	none (no result: Jurkat autofluor, VLA-4 antagonist, VLA-4 agonist)
Cc1[nH]n2c(=O)cc(-c3ccc([N+](=O)[O-])cc3)nc2c1-c1ccccc1	FPR ligand 70, FPRL1 ligand 47 (no result: Jurkat autofluor, VLA-4 antagonist, VLA-4 agonist)
O=C(C1=C(O)C(=O)N(c2ncccn2)C1c1ccc(Cl)c(Cl)c1)c1ccco1 (stereo not given)	FPR ligand 45 (no result: Jurkat autofluor, VLA-4 antagonist, VLA-4 agonist)
COc1ccc(OC)c(C2/C(=C(/O)c3ccccc3)C(=O)C(=O)N2Cc2ccco2)c1 (stereo not given)	FPR ligand 92.0 (no result: Jurkat autofluor, VLA-4 antagonist, VLA-4 agonist)
Cc1[nH]n2c(=O)c3c(nc2c1-c1ccc(Cl)cc1)CCC3	FPR ligand 50.6 (no result: Jurkat autofluor, VLA-4 antagonist, VLA-4 agonist)
O=C(NC1CCCC1)C1c2ccccc2C(=O)N1C1CCCCC1 (stereo not given)	none
O=C(C1CCCN(S(=O)(=O)c2cccc3cccnc23)C1)N1CCN(c2ccc(F)cc2)CC1 (stereo not given)	none
Cc1nc(NCc2ccccn2)c2ccccc2n1	Jurkat autofluor 2.8, VLA-4 antagonist inconclusive, VLA-4 agonist inconclusive
NC1=CC(=O)c2cccc3cccc1c23	Jurkat autofluor 3.5, VLA-4 antagonist inconclusive, VLA-4 agonist inconclusive
C=CCN1C(=O)C2(/C(=C(\O)c3ccc4c(c3)OCCO4)C(=O)C(=O)N2CCCOC)c2ccccc21 (stereo not given)	FPR ligand 31.6
CCOc1ccc(CCNC(=O)C2CCC(=O)N2C2CCCCC2)cc1OCC (stereo not given)	none
COc1ccc(C2/C(=C(/O)c3ccccc3)C(=O)C(=O)N2CC(C)O)c(OC)c1 (stereo not given)	VLA-4 antagonist inconclusive, VLA-4 agonist inconclusive, FPR ligand 42.2
Cc1cccc(NC(=O)c2cnc3sccn3c2=O)n1	none
Cc1nc2ccccc2c2oc(C(=O)NCc3ccccn3)cc12	none
COc1cc(C2C(C(=O)c3ccc(C)o3)=C(O)C(=O)N2c2cc(C)on2)cc(Br)c1O (stereo not given)	none
CCS(=O)(=O)c1ccc(S(=O)(=O)CC)s1	none
O=C(NC1CCCCCC1)C1c2ccccc2C(=O)N1Cc1cccnc1 (stereo not given)	none
